Assay results from PubChem BioAssay.
“And” between values parts separate entries of the source, which are not always exact repeats. Equal entries are not always repeated. Unmarked numbers belong to inactive results. The source made the active and inactive calls.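 How the source made its calls: active means inhibition at or above 50% relative to wild type and mutant plate controls; inactive means inhibition below 50%.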

Assay: inhibitors of Chlamydomonas gravitaxis, primary screen, whole organism, Chlamydomonas reinhardtii, WT vs cilia-less mutant, absorbance, 96-well (AID 463189);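 further: 0% = wild type cc124 cells in DMSO and 100% = ciliumless bld1 mutant cells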
Details: OD600 absorbance, 2 days, at 10 µM, active compounds read high

Structure (SMILES)	inhibition
CC[C@@H](CO)NC(=O)[C@@H]1C=C2c3cccc4[nH]cc(c34)C[C@H]2N(C)C1	-0.368%
O=C1CC[C@@]2(O)[C@H]3Cc4ccc(O)c5c4[C@@]2(CCN3CC2CC2)[C@H]1O5	17.1%
N#CC(C#N)=Cc1cc(O)c(O)c(O)c1	7.39%
CCCN(CCC)C1CCc2cccc(O)c2C1 (configuration not stated)	1.17%
CCCC(C)(COC(N)=O)COC(=O)NC(C)C (configuration not stated)	-1.2% and -10.3%
c1ccc(C2CC2)c(OCC2=NCCN2)c1	3.8%
CCCN(CCC)[C@@H]1CCc2ccc(O)cc2C1	-3.45%
COc1ccc2c(c1)[C@@]13CCCC[C@H]1[C@@H](C2)NCC3	4.9%
COc1ccc(Cc2nccc3cc(OC)c(OC)cc23)cc1OC	-20% and 8.29%
O=[N+]([O-])c1cc(O)c(O)c([N+](=O)[O-])c1	-10.8%
CN[C@@H](C)[C@H](O)c1ccccc1	-4.11%
C=CCN1CC[C@]23c4c5ccc(O)c4O[C@@H]2/C(=N/N=C2\CC[C@@]4(O)C6Cc7ccc(O)c8c7[C@@]4(CCN6CC=C)[C@@H]2O8)CC[C@@]3(O)C1C5	6.59%
C[N+]1(C)[C@@H]2CC[C@H]1CC(OC(=O)C(CO)c1ccccc1)C2 (some centres not stated)	30.8% and -7.87%
C[C@]12CC[C@H](OS(=O)(=O)O)CC1=CC[C@@H]1[C@@H]2CC[C@]2(C)C(=O)CC[C@@H]12	6.73%
NC(=NCCC[C@H](N)C(=O)O)N[N+](=O)[O-]	2.94%
CN1CCN(c2ccc3ccccc3n2)CC1	23.3%
CN1CC[C@@]2(C)c3cc(O)ccc3N(C)C12 (some centres not stated)	-1.8%
COc1ccc2[nH]cc(CCN)c2c1	3.77%
COc1ccc2c(c1)c(C(=O)O)c(C)n2CC(C)C	36.3%

Structure (SMILES)	inhibition
CC(C)(C)c1o[nH]c(=O)c1CC(N)C(=O)O (configuration not stated)	0.571%
O=c1[nH]oc2c1CCNC2	1.51%
O=P(c1ccccc1)(c1ccccc1)N1CCCCC1	-7.33%
Nc1ncnc2c1ncn2[C@@H]1O[C@H](COP(=O)(O)CP(=O)(O)OP(=O)(O)O)[C@H](O)C1O (some centres not stated)	8.43%
CCCCCCCCCCCCCC(=O)O[C@@H]1[C@@H](C)[C@@]2(O)[C@@H](C=C(CO)C[C@@]3(O)C(=O)C(C)=C[C@@H]23)C2C(C)(C)[C@@]21OC(C)=O (some centres not stated)	-13.4%
c1ccc2c(c1)OCC(C1=NCCN1)O2 (configuration not stated)	-4.66% and 22.4%
COc1ccc(CNC(=O)/C=C/c2ccc3[nH]cc(CCN(C)C)c3c2)cc1	-7.85%
CCNC(=O)[C@H]1O[C@@H](n2cnc3c(N)ncnc32)C(O)[C@H]1O (some centres not stated)	-1.46%
CCCN(CCC)C(=O)Cc1c(-c2ccc(Cl)cc2)nc2c(Cl)cc(Cl)cn12	-9.74%
O=C(COc1ccc2ccccc2c1)N1CCN(C2CCN(Cc3ccccc3)CC2)CC1	64.5% (active)
CC1OC1P(=O)(O)O (configuration not stated)	0.291%
CC(=O)CC(C)(C)n1c[n+](C)nn1	-0.884%
C[C@]12CCC(=O)C=C1CC[C@@H]1[C@@H]2CC[C@]2(C)C(=O)CC[C@@H]12	3.25% and 26.7%
CCCCCCCCC(=O)NCc1ccc(O)c(OC)c1	12.3%
CN(C)[C@@H]1C(=O)C(C(N)=O)=C(O)[C@@]2(O)C(=O)C3=C(O)c4c(O)cccc4[C@@](C)(O)[C@H]3[C@H](O)[C@@H]12	12%
O=c1[nH]c2ccccc2n1CCCN1CCC(n2c(=O)[nH]c3cc(Cl)ccc32)CC1	2.96% and 11.3%
O=[N+]([O-])c1ccc(O[C@@H]2O[C@H](CO)[C@@H](O)[C@H](O)[C@H]2F)c([N+](=O)[O-])c1	3.53%
Cn1c(O)c(C(=O)c2ccccc2Cl)c(=O)n(C)c1=O	9.5%
